# CYP2C19 act = human CYP2C19 activators, primary screen, biochemical, luminescence; activation factor at 5 µM; Cytochrome P450 2C19 (Homo sapiens), P33261; 96,000 tested, under 10 active; recombinant CYP2C19, luciferin-H EGE luminescence; stronger effect = higher value; 0 = fully inhibited enzyme, 1 = untreated enzyme;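 active = activation factor of at least 2 at 5 µM in the primary screen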;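 also: 0 = wells with 2.5 mM tranylcypromine and 1 = vehicle-only wells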
# Measles CPE = compounds protecting cells from measles virus cytopathic effect, primary screen, measles RdRp inhibitor project, single point, MLSMR library, absorbance; Measles virus-infected cells, CPE protection; protection (pct of control), % at 4 µM; 140,000 tested, 1.5% active; AID 841, 2007; in the data active = protection mostly above about 24%, no sharp cut-off; inactive = mostly below about 26%
# CYP2C9 activ = human CYP2C9 activators, primary screen, biochemical, luminescence; Cytochrome P450 2C9 (Homo sapiens), P11712; recombinant CYP2C9, luciferin-H conversion; stronger effect = higher value; factor 1 = untreated enzyme, 0 = blocked; activation factor at 5 µM; 96,000 tested, 1.4% active; AID 1024, 2008;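 active = activation factor of 2 or more for CYP2C9 at a 5 µM dose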;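 also: 0 = sulfaphenazole-blocked wells and 1 = vehicle-only wells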
# Target sequence (P11712 whole entry, looked up): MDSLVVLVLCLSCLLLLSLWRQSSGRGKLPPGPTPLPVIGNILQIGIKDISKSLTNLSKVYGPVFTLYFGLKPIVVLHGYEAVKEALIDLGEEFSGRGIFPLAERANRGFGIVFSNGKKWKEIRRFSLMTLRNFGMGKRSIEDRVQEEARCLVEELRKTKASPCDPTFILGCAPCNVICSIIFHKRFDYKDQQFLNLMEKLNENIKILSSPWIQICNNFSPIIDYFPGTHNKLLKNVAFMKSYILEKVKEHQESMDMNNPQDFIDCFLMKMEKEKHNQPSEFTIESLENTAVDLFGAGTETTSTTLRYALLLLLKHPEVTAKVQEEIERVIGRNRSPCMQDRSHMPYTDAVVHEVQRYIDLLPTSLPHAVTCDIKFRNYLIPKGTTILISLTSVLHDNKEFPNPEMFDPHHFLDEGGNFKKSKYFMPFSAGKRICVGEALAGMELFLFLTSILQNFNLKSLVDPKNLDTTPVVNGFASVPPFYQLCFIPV
# CYP2C9 inhib = blockers of cytochrome P450 2C9 activity – biochemical, luminescence, ADME assay, primary screen; P11712; CYP2C9 Supersomes, luciferin-H conversion; inhibition, % at 5 µM; 96,000 tested, 20% active; AID 777, 2007;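 active = blocking of liver enzyme CYP2C9 beyond about 50% at 5 µM, limit read from the data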
# CYP2C19 inh = blockers of cytochrome P450 2C19 activity – biochemical, luminescence, ADME assay, primary screen. CYP2C19 Supersomes, luciferin-H EGE luminescence, 30 min. inhibition, % at 5 µM. 96,000 tested, 21% active. AID 778, 2007;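 active = CYP2C19 inhibition above a set limit at 5 µM in the primary screen, cut at about 50% in these data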;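 also: plate controls were negative control wells for no effect and 2.5 mM tranylcypromine positive control for full effect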
# * = called active by the depositor; . = no result shown. This is a sample that favours compounds with a hit; in the whole collection about 22% have one here.
SMILES,CYP2C19 act,Measles CPE,CYP2C9 activ,CYP2C9 inhib,CYP2C19 inh
c1ccc2c(c1)ncn2CCC1CCCCC1,0.1,6,0.4,58*,92*
CC1=C(C(=O)OC2CCCCCCC2)C(c2cccc(O)c2)NC(=O)N1 (stereo not drawn),0.2,2,0.2,81*,81*
COc1ccc(NC(=O)CN(C)CC(=O)Nc2ccccc2SC)cc1Cl,.,5,.,.,.
COc1ccc(OCC(=O)Nc2cccc(NC(=O)COc3ccc(OC)cc3)n2)cc1,0.6,5,0.3,72*,44
CN1CCN(c2ccc(NC(=O)c3cccc(OCc4ccccc4)c3)cc2)CC1,0.8,3,0.8,17,21
COc1ccccc1-c1nnc(SCC(=O)Nc2nc(-c3ccccc3)cs2)n1C,0.1,7,0,98*,91*
O=C(CSc1nnc(CCc2nc3ccccc3[nH]2)n1-c1ccccc1)NCc1ccccc1,.,5,.,.,.
CC(C)CCn1c(=O)c2ccccc2n2c(COC(=O)c3ccc(S(=O)(=O)N(C)C)cc3)nnc12,1,.,1,1,4
CCn1c(NCc2cccc(OC)c2OC)nc2ccccc21,.,17,.,.,.
Cc1ccccc1-c1nnn(CC(=O)N2CCN(S(=O)(=O)c3ccc(Cl)cc3)CC2)n1,0.4,5,0.8,20,62*
O=C(CC(NC(=O)c1ccccc1Cl)c1ccccc1)Nc1ccc2c(c1)OCO2 (stereo not drawn),0.7,6,0.8,18,27
Cc1cc(Oc2ccc(Br)cc2)nc(SCC(=O)c2ccccc2)n1,.,10,.,.,.
Cc1ccc2nc(NC(=O)CCNS(=O)(=O)c3ccc(Br)s3)sc2c1,0.5,3,0.6,44,50
c1ccc(OCc2nc(-c3ccccc3)no2)cc1,0.3,28,0.6,37,72*
Cc1cc(C=C(C#N)C#N)c(C)n1-c1ccccc1,0.6,51*,0.7,30,43
Cc1onc(-c2ccccc2Cl)c1C(=O)Nc1ccc(-c2cn3cccnc3n2)cc1,1.1,27,1.1,-8,-8
O=C(CCCC(=O)OCC(=O)c1ccc(Cl)cc1Cl)Nc1cc(C(F)(F)F)ccc1Cl,0.8,4,1.2,-21,19
Cn1c(=O)n(CCCOc2ccc(Cl)cc2)c2ccccc21,0.2,19,0.9,12,76*
COc1ccc(OC)c(NC(=O)C2COc3ccccc3O2)c1 (stereo not drawn),0.3,5,0.8,16,67*
Cc1ccc(SCCNC(=S)Nc2ccc(C)cc2C)cc1,.,4,.,.,.
COc1cccc2cc(-c3nnc(SCC(=O)NCCc4ccccc4)n3C)oc12,0.8,23,1,1,20
CCc1cccc2c(C(=O)COC(=O)c3ccccc3)c[nH]c12,.,28*,.,.,.
C=CCSc1ncccc1C(=O)NCc1ccccc1,0.1,80*,0.9,11,88*
C=CCOC(=O)C1=C(C)NC(SCC(N)=O)=C(C#N)C1c1cccs1 (stereo not drawn),.,5,.,.,.
CCCCNC(=O)c1ccccc1NC(=O)CCSc1ccccc1,0.1,9,0.2,81*,93*
SMILES,CYP2C19 act,Measles CPE,CYP2C9 activ,CYP2C9 inhib,CYP2C19 inh
Cc1ccc(OCc2nnc(SCC(=O)Nc3ccc4c(c3)OCO4)n2C)cc1,0.9,7,0.8,22,14
COc1ccccc1NC(=O)c1nn(-c2ccc(F)c(F)c2)ccc1=O,1.1,10,1.3,-30,-12
COc1ccc(S(=O)(=O)N(C)CC(=O)N2CCC(C(N)=O)CC2)cc1,1,7,1.3,-31,-5
CCOc1ccccc1C(=O)NCCC(=O)O,1.1,2,1.1,-8,-14
O=C(Cc1ccc(NS(=O)(=O)c2ccc(F)cc2)cc1)NCc1ccccc1,0.2,8,0.1,94*,76*
Cc1nnc(SCC(=O)NCc2ccccc2)[nH]c1=O,0.9,55*,0.8,22,11
O=C(CCCn1c(=O)[nH]c2ccsc2c1=O)N1CCCCC1,0.8,11,1,2,20
CCN(CC)c1ccc(-c2c(C#N)c(N)nc(OC)c2C#N)cc1,1,23,0.5,54*,3
Cc1ccc(C(=O)C(OC(=O)CN2C(=O)c3ccccc3C2=O)c2ccccc2)cc1C (stereo not drawn),0.7,4,2*,-96,26
COc1ccc(CCNC(=O)Cn2cnc3c(cnn3C(C)(C)C)c2=O)cc1OC,1,4,0.9,11,5
CCc1ccc(N/C(SC)=C(/C#N)C(N)=O)cc1,0.7,40*,0.5,50,29
Cc1ccc(C)c(S(=O)(=O)Nc2ccc(O)cc2)c1,0.3,5,0.9,14,72*
COc1ccccc1COCC(O)CN(Cc1ccco1)Cc1ccccc1O (stereo not drawn),.,19,.,.,.
N#Cc1ccc(OCc2nnc(SCC(=O)N3CCCc4ccccc43)n2-c2ccccc2)cc1,0.1,2,0.1,87*,85*
CCN(CC)C(=O)CC(c1ccc(F)cc1)c1ccco1 (stereo not drawn),0.4,5,0.7,31,62*
COc1ccc(/C=N/NC(=S)Nc2cc(S(=O)(=O)N3CCOCC3)ccc2N2CCOCC2)cc1O,.,9,.,.,.
CCOc1ccccc1Nc1nc(-c2sc(NC(=O)c3ccc([N+](=O)[O-])cc3)nc2C)cs1,0.6,9,0.7,34,41
COc1ccc(OC2C(=O)N(Cc3ccc4c(c3)OCO4)C2c2sccc2C)cc1 (stereo not drawn),0.3,20,0.3,69*,74*
CC(=O)NCC(=O)N(c1c(C)n(C)n(-c2ccccc2)c1=O)C1(C(=O)NC2CCCC2)CCCCC1,1,3,1.1,-8,1
CCCc1cc(-c2n[nH]c(=S)n2C(C)c2ccccc2)cs1 (stereo not drawn),0.2,16,0,97*,81*
CN(C(=O)c1cc2nc(-c3ccco3)cc(C(F)(F)F)n2n1)C1CCCCC1,0.9,3,1,-3,13
O=c1c2c(nc3c(-c4ccccc4)c[nH]n13)CCC2,0.9,6,0.6,39,9
CCN(CC)c1ccc(/C=N/NC(=S)NCc2ccccc2)c(O)c1,.,6,.,.,.
Cc1ccc(-n2nnnc2SCC(=O)N2CCc3ccccc3C2)cc1,.,2,.,.,.

# High-throughput results as filed in PubChem BioAssay.
